Sa RN4220 lethal: growth inhibition of S. aureus RN4220, primary screen, OD600; 16 h; inhibition, % (no concentration beside the values); 0.33% of 330,000 active; in the data active = inhibition above about 85%;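 note: plate controls were untreated cells for no effect and reference antibiotic for full effect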
SARS 3CLpro inh-1: SARS-CoV 3CLpro protease inhibitors, primary screen, biochemical, quenched FRET; 0.14% of 290,000 active; recombinant SARS-CoV 3CLpro, quenched FRET peptide cleavage; Replicase polyprotein 1ab (Severe acute respiratory syndrome coronavirus), P0C6X7; inhibition, % at 6 µM; AID 1706, 2009; in the data active = inhibition above about 12%
DUSP3 inh: VHR1 phosphatase inhibitors, primary screen, biochemical, absorbance, uHTS; inhibition, % at 13.3 µM; AID 1654, 2009; 0.52% of 290,000 active; recombinant VHR phosphatase, pNPP absorbance; Dual specificity protein phosphatase 3 (Homo sapiens), P51452; in the data active = inhibition above about 50%
BJeLR lethal: MLPCN primary cell-based screen for lethality selective to Ras in HRASV12 cells; AID 1554, 2009; inhibition, % (no concentration beside the values); 0.17% of 300,000 active; BJeLR (HRASV12) viability, CellTiter-Glo ATP luminescence, 48 h; in the data active = inhibition above about 50%
PrPC TRFRET: inhibitors of human cell surface prion protein PrPC, primary screen, cell-based, TR-FRET | Major prion protein (Homo sapiens), P04156 | TR-FRET read-out | inhibition, % at 13.8 µM | 0.43% of 370,000 active; in the data active = inhibition above about 24%; note: 0% = median of the test wells and 100% = reference compound wells
Sa ugtP lethal: growth inhibition of ugtP-null S. aureus, primary screen, RN4220 ugtP deletion, OD600; 16 h; growth inhibition, % (test concentration not listed); 0.54% of 330,000 active; in the data active = growth inhibition above about 68%;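 note: plate controls were untreated wells for no effect and antibiotic for full effect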
SARS 3CLpro inh-2: confirmation of SARS coronavirus 3C-like protease inhibitors, retest, confirmation, biochemical; 36% of 380 active; inhibition, % at 6 µM; shares compounds with SARS 3CLpro inh-1; QFRET protease activity assay, 3CLpro; in the data active = inhibition above about 13%
PrPC confirm: confirmation of inhibitors of cell surface human prion protein, confirmation, cell-based, TR-FRET; inhibition, % at 13.8 µM; AID 743200, 2013; 65% of 1,500 active; cell surface PrPC level; shares compounds with PrPC TRFRET; in the data active = inhibition above about 25%
LD9 tox: cytotoxicity in LD9 cells, cytotoxicity control for cell surface PrPc inhibitor project, cell-based, luminescence, high throughput. shares compounds with PrPC TRFRET. luminescence viability. inhibition, % at 13.8 µM. 29% of 1,500 active; in the data active = inhibition above about 9.5%
Active calls of the source: *; / = no result given. The list is not random: actives were taken first. Their share in the collection is about 1.4%.

SMILES	Sa RN4220 lethal	SARS 3CLpro inh-1	DUSP3 inh	BJeLR lethal	PrPC TRFRET	Sa ugtP lethal	PrPC confirm	LD9 tox	others
NC(=O)COC(=O)CSc1cccc2cccc(Cl)c12	2.0	-3.6	15.5	3.0	39.5*	2.9	51.7*	0.7
COc1ccccc1OCCNC(=O)c1cc(=O)[nH]c2ccccc12	3.6	62.1*	-8.7	0.3	-2.7	-6.6	/	/	SARS 3CLpro inh-2=65.2*
CC1CCC(C(C)C)C(OC(=O)Cn2c(-c3ccc(F)cc3)[n+](C)c3ccccc32)C1 (centres undefined)	96.9*	-1.0	28.2	/	11.6	100.2*	/	/
O=C(O)c1ccccc1NS(=O)(=O)c1ccc(NNC(=S)Nc2ccc(OC(F)F)cc2)c([N+](=O)[O-])c1	5.1	12.5*	9.8	7.5	-35.8	5.5	/	/	SARS 3CLpro inh-2=3.4
COc1cc(O)c2c(=O)c3c(OC4OC(CO)C(O)C(O)C4O)ccc(O)c3oc2c1 (centres undefined)	0.0	/	/	/	/	-2.4	/	/
CC1CN(C(C)CO)C(=O)c2cc(NC(=O)C3CCCCC3)ccc2OC1CN(C)S(C)(=O)=O (centres undefined)	4.2	/	/	/	/	9.5	/	/
CO[C@@]1(NC(=O)C2SC(=C(C(N)=O)C(=O)O)S2)C(=O)N2C(C(=O)O)=C(CSc3nnnn3C)CS[C@@H]21 (some centres undefined)	/	/	/	/	3.8	/	/	/
COc1cc2c(cc1OC)C(=O)N1C3c4ccccc4OCC3C(c3ccccc3)[C@]1(C)C(=O)N2 (some centres undefined)	6.4	/	/	/	/	-2.2	/	/
Cc1nnc2c(SC(C)C)nc3ccccc3n12	3.6	-1.9	7.9	2.8	33.4*	4.2	46.9*	-8.3
CN(C)C1C(=O)C(C(N)=O)=C(O)[C@@]2(O)C(=O)C3=C(O)c4c(O)cccc4[C@@](C)(O)C3CC12 (some centres undefined)	100.5*	/	/	/	/	100.0*	/	/
COc1ccc2c(CC(=O)Nc3ncc(C)s3)coc2c1	5.4	0.1	19.0	3.3	28.6*	1.7	34.5*	6.5
CC1CC(C)(O)CC(C(O)CC2CC(=O)NC(=O)C2)C1=O (centres undefined)	/	/	/	/	82.6*	/	97.2*	36.3*
COC(=O)C1=C(c2ccc(F)cc2OCc2ccccc2)CC2CCC1N2C(=O)NCc1cccc(OC)c1 (centres undefined)	-5.1	/	/	/	/	12.7	/	/
NC(N)=NS(=O)(=O)c1ccc(NC(=S)NC(=O)c2ccc3c(c2)OCO3)cc1	3.5	-3.1	-12.0	2.5	47.1*	14.8	55.5*	-8.5
CC(C)c1nc(SCC(=O)Nc2ccc(N(C)C)cc2)c2ccccc2n1	8.8	-4.1	36.4	-2.1	79.0*	4.0	93.3*	-5.1
Cc1ccc2c(c1)C1C(CO2)C(c2ccccc2)[C@]2(C)C(=O)Nc3ccc(Cl)cc3C(=O)N12 (some centres undefined)	-6.2	/	/	/	/	-0.2	/	/
Oc1ccc(CN2CCc3ccccc3C2)c2cccnc12	23.7	-4.8	4.8	12.5	27.4*	14.4	34.6*	28.1*
COc1ccc(-c2ccc(/C=C3\C(=O)N(c4ccccc4)N=C3c3ccccc3)o2)c([N+](=O)[O-])c1	-7.2	0.0	1.3	1.8	4.9	1.9	/	/
C#Cc1ccc(C2C=C(C(=O)NC3CC3)OC(OCCCCO)C2)cc1 (centres undefined)	4.7	/	/	/	/	-2.2	/	/
Oc1ccc[n+](C=Cc2ccccc2)c1	5.4	/	/	/	/	-7.1	/	/
Cc1c(N/N=C(\C#N)C(=O)c2ccccc2)c(=O)n(-c2ccccc2)n1C	19.3	-2.5	-4.6	15.5	14.4	14.2	/	/
Cn1c(=O)c([N+](=O)[O-])c(Cl)c2ccccc21	1.7	-3.0	8.5	14.2	57.0*	5.1	50.1*	98.0*
COC(=O)C1NC(C(NC(=O)COc2ccccc2)C(=O)NC2CC2)SC1(C)C (centres undefined)	2.3	/	/	/	/	1.6	/	/
C=CCn1c(CCNC(=O)c2ccccc2F)nnc1SCc1nc2ccccc2c(=O)[nH]1	4.4	-1.7	26.3	12.5	-6.8	5.9	/	/
NC(=O)C1CCN(C(=S)c2ccc(-c3ccc(Br)cc3)o2)CC1	8.1	2.3	27.0	5.8	-6.3	10.2	/	/
SMILES	Sa RN4220 lethal	SARS 3CLpro inh-1	DUSP3 inh	BJeLR lethal	PrPC TRFRET	Sa ugtP lethal	PrPC confirm	LD9 tox	others
CC(=CC(=O)C(F)(F)F)Nc1ccc(C(F)(F)F)cc1	3.6	/	/	/	/	6.0	/	/
CC(=O)OC1CCC2(C=NO)C(=CCC3C4CCC(=O)C4(C)CCC32)C1 (centres undefined)	5.5	/	/	/	/	5.5	/	/
CC(=O)N/C(=N/c1nc(C)cc(C)n1)Nc1ccc(NC(C)=O)cc1	-0.4	-3.6	9.4	3.9	1.7	-0.1	/	/
C=CCn1c2ccccc2c(=O)c2cc(C#CCC(C)O)ccc21 (centres undefined)	6.3	/	/	/	/	3.9	/	/
COc1cc(Cn2c3ccc(NC(=O)CCc4ccc(O)cc4)cc3c(=O)n2C)ccc1F	/	/	/	/	28.5*	/	20.0	-5.4
Cc1cc(Cl)c(S(=O)(=O)N2CCCC2)cc1OCC(=O)NC1CCCCC1	-0.6	4.7	36.8	-5.1	25.9*	0.6	16.0	0.1
CC(NC(=O)c1sc2ccccc2c1Cl)C1CCCO1 (centres undefined)	6.5	5.0	4.7	2.8	38.4*	2.9	43.9*	-3.5
Cc1ccc(SC2=C(Sc3ccc(C)cc3)C(=O)c3ccccc3C2=O)cc1	6.5	5.7	4.9	10.2	-1.7	51.8	/	/	SARS 3CLpro inh-2=4.9
CCOc1ccc(CC(=O)NCc2ccc3c(c2)cc(C)n3C)cc1	-12.3	9.8	-7.0	-4.0	55.0*	-3.3	-1.7	-9.1
COc1ccc(NC(=S)NC(=O)C2CCCCC2)cc1	0.8	5.4	-3.0	-1.4	3.9	26.2	/	/
CCOc1ccc(C2C(C#N)=C(N)SC(N)=C2C#N)cc1OCC	-1.3	/	35.8	-5.7	26.9*	-14.5	72.5*	0.8
Cc1cc(C)cc(OCC(=O)N/N=C/c2ccc([N+](=O)[O-])o2)c1	/	-1.9	19.9	-11.3	-4.7	/	/	/
Cc1sc2ncnc(SCC(=O)N3CCCC3=O)c2c1C	5.4	-2.4	23.4	1.6	26.8*	-6.0	40.2*	-3.0
